Data: the supplement of paper PMC6522484
± gives the standard deviation of the averaged measurements.

How the values were obtained:
DLD1 [1] = assay: cell viability (CellTiter-Glo) relative to plate median (fraction of plate median); higher = more viable cells; conditions: 10 µM, treatment time 24 h
How it was run: (§1)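 Reporter and viability luminescence were measured in colorectal cancer cells stably carrying lentiviral TCF/Wnt firefly luciferase reporters. The cells were exposed to kinase inhibitor library compounds at a final 10 µM for 24 h, starting 24 h after seeding in 384-well plates. Each well was normalised to the plate median (webcellHTS2, additive, no log transformation), and two independent replicates were averaged.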

HCT116 [2] = assay: as above; conditions: 10 µM; treatment time 24 h; reporter: TCF4/Wnt
How it was run: as §1

SW480 [3] = assay: as above; conditions: 10 µM; treatment time 24 h; reporter: 7TFP
How it was run: as §1

DLD1 [4] = assay: TCF/Wnt firefly luciferase reporter signal relative to plate median (fraction of plate median); higher = higher Wnt reporter signal; conditions: 10 µM, treatment time 24 h
How it was run: as §1

HCT116 [5] = assay: as above; conditions: 10 µM; treatment time 24 h; reporter: TCF4/Wnt
How it was run: as §1

SW480 [6] = assay: as above; conditions: 10 µM; treatment time 24 h; reporter: 7TFP
How it was run: as §1

Compound	cell viability (DLD1 [1]; reporter: 7TFP)	cell viability (DLD1 [1]; reporter: TCF4/Wnt)	cell viability (HCT116 [2])	cell viability (SW480 [3])	TCF/Wnt firefly luciferase reporter signal (DLD1 [4]; reporter: 7TFP)	TCF/Wnt firefly luciferase reporter signal (DLD1 [4]; reporter: TCF4/Wnt)	TCF/Wnt firefly luciferase reporter signal (HCT116 [5])	TCF/Wnt firefly luciferase reporter signal (SW480 [6])
C[C@@H](Oc1cc(-c2cnn(C3CCNCC3)c2)cnc1N)c1c(Cl)ccc(F)c1Cl	0.882 ± 0.067	1.04 ± 0.042	0.674 ± 0.1	0.996 ± 0.048	0.833 ± 0.16	0.831 ± 0.077	0.978 ± 0.29	0.682 ± 0.15
O=C(NCCCNc1nc(Nc2cccc(NC(=O)N3CCCC3)c2)ncc1I)c1cccs1	0.966 ± 0.19	0.97 ± 0.21	0.817 ± 0.6	1.06 ± 0.14	0.81 ± 0.0057	0.882 ± 0.32	1.06 ± 1.1	1.06 ± 0.021
CC(C)n1nc(-c2cc3cc(O)ccc3[nH]2)c2c(N)ncnc21	0.86 ± 0.18	0.984 ± 0.037	0.698 ± 0.067	1.15 ± 0.085	0.557 ± 0.016	0.752 ± 0.0057	0.547 ± 0.061	0.636 ± 0.26
C[C@@H](Oc1cc(-n2cnc3ccc(CN4CCN(C)CC4)cc32)sc1C(N)=O)c1ccccc1C(F)(F)F	0.905 ± 0.036	0.934 ± 0.033	0.782 ± 0.0057	1.05 ± 0.057	0.726 ± 0.15	0.565 ± 0.17	0.335 ± 0.045	0.941 ± 0.11
CC(C)(O)CC(=O)NCCn1ccc2ncnc(Nc3ccc(Oc4cccc(C(F)(F)F)c4)c(Cl)c3)c21	1.04 ± 0.16	1.03 ± 0.089	1.17 ± 0.14	0.959 ± 0.058	1.16 ± 0.15	1.07 ± 0.18	0.902 ± 0.27	0.879 ± 0.5
CN1CCN(C2CCN(C(=O)Nc3cc(Oc4ccc(NC(=O)C5(C(=O)Nc6ccc(F)cc6)CC5)c(F)c4)ccn3)CC2)CC1 [Golvatinib (E7050)]	0.964 ± 0.18	0.904 ± 0.011	1.07 ± 0.064	1.16 ± 0.064	0.719 ± 0.03	0.728 ± 0.028	0.915 ± 0.12	1.06 ± 0.12
CNC(=O)c1cc(Oc2ccc(NC(=O)Nc3ccc(Cl)c(C(F)(F)F)c3)c(F)c2)ccn1 [Regorafenib (BAY 73-4506)]	1.04 ± 0.021	0.985 ± 0.092	1 ± 0.024	1.13 ± 0.014	0.816 ± 0.21	0.7185 ± 0.005	0.742 ± 0.34	1.03 ± 0.31
CNC(=O)c1cccc(-c2ccc3c(N4CCOC[C@@H]4C)nc(N4CCOC[C@@H]4C)nc3n2)c1	0.9035 ± 0.0064	0.874 ± 0.045	0.794 ± 0.055	1.07	0.328 ± 0.086	0.487 ± 0.073	0.549 ± 0.09	0.629 ± 0.35
COc1cc2nccc(Oc3ccc(NC(=O)Nc4cc(C)on4)c(Cl)c3)c2cc1OC [Tivozanib (AV-951)]	0.936 ± 0.09	0.997 ± 0.033	1.11 ± 0.021	1.07 ± 0.021	0.755 ± 0.0078	0.726 ± 0.046	1.15 ± 0.099	0.775 ± 0.32
Cc1cc(Nc2cc(CN3CCOCC3)c3nc(C)c(Cc4ccc(Cl)cc4F)n3n2)n[nH]1	0.907 ± 0.096	1.05 ± 0.064	0.975 ± 0.12	0.781 ± 0.14	1.27 ± 0.028	1.17 ± 0.43	0.826 ± 0.61	0.861 ± 0.05
CCCS(=O)(=O)Nc1ccc(F)c(C(=O)c2c[nH]c3ncc(-c4ccc(Cl)cc4)cc23)c1F [Vemurafenib (PLX4032)]	1.19 ± 0.13	0.976 ± 0.023	1.2 ± 0.05	0.878 ± 0.042	1.14 ± 0.028	0.939 ± 0.015	1.155 ± 0.0071	0.866 ± 0.11
COCC(=O)NC/C=C/c1ccc2ncnc(Nc3ccc(Oc4ccc(C)nc4)c(C)c3)c2c1	0.964 ± 0.14	1.035 ± 0.0071	1.06 ± 0.014	0.952 ± 0.059	1.18 ± 0.064	1.19 ± 0.17	0.786 ± 0.27	0.927 ± 0.43
COc1cc2c(Nc3ccc(NC(=O)c4ccccc4)cc3)ncnc2cc1OCCCN1CCOCC1	0.8075 ± 0.005	0.872 ± 0.042	1.01 ± 0.041	1.11 ± 0.021	1.13 ± 0.085	1.19 ± 0.2	1.42 ± 0.23	1.43 ± 0.057
CN1CCN(CCOc2cc(OC3CCOCC3)c3c(Nc4c(Cl)ccc5c4OCO5)ncnc3c2)CC1 [Saracatinib (AZD0530)]	0.936 ± 0.048	0.874 ± 0.066	0.968 ± 0.0042	1.03 ± 0.047	0.824 ± 0.12	0.879 ± 0.036	0.799 ± 0.25	0.613 ± 0.32
O=C1NC(=O)/C(=C/c2ccc3nccc(-c4ccncc4)c3c2)S1	0.973 ± 0.038	1.07 ± 0.071	0.597 ± 0.061	1.02 ± 0.13	0.312 ± 0.018	0.564 ± 0.29	0.417 ± 0.25	0.572 ± 0.07
C[C@@H]1CN(CC(=O)Nc2ccc3c(c2)Cc2cccc(-c4cc(=O)cc(N5CCOCC5)o4)c2S3)C[C@H](C)O1	0.7975 ± 0.00071	0.878 ± 0.043	0.957 ± 0.012	0.952 ± 0.058	1.3 ± 0.092	1.32 ± 0.11	1.33 ± 0.66	1.23 ± 0.071
S=C(NCc1ccc2c(c1)OCO2)N1CCN(c2ncnc3c2oc2ccccc23)CC1 [Amuvatinib (MP-470)]	0.997 ± 0.047	1.03 ± 0.091	1.15 ± 0.17	0.869 ± 0.013	1.07 ± 0.092	1.23 ± 0.057	1.13 ± 0.29	0.953 ± 0.12
CO[C@H]1C[C@@H]2CC[C@@H](C)[C@@](O)(O2)C(=O)C(=O)N2CCCC[C@H]2C(=O)O[C@H]([C@H](C)C[C@@H]2CC[C@@H](OCCO)[C@H](OC)C2)CC(=O)[C@H](C)/C=C(\C)[C@@H](O)[C@@H](OC)C(=O)[C@H](C)C[C@H](C)/C=C/C=C/C=C/1C [Everolimus (RAD001)]	1.04 ± 0.11	1.02 ± 0.028	0.974 ± 0.094	1.26 ± 0.028	0.893 ± 0.091	1.05 ± 0.14	0.951 ± 0.15	1.42 ± 0.057
C[C@]1(O)C[C@@H](c2nc(-c3ccc4ccc(-c5ccccc5)nc4c3)c3c(N)nccn32)C1 [Linsitinib (OSI-906)]	0.876 ± 0.018	0.856 ± 0.15	0.82 ± 0.0099	0.995 ± 0.021	1.11 ± 0.078	1.33 ± 0.23	1.29 ± 0.12	1.27 ± 0.057
N#Cc1c(O)c2c(-c3ccc(-c4ccccc4O)cc3)csc2[nH]c1=O	1.13 ± 0.014	1.13 ± 0.071	1.25	0.922 ± 0.052	1.03 ± 0.014	0.96 ± 0.2	1.08 ± 0.064	0.976 ± 0.16
